# From the supplement of paper PMC10646978
# ± gives the standard deviation.
# Columns and labels:
# Settings in all cases: modulator concentration 10 µM
# [1] = system: RAW-Dual (murine macrophage reporter line); assay: NF-kB reporter (SEAP) activity fold change vs agonist alone; higher = enhanced NF-kB activity
# Procedure, shortened: (§1)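 RAW-Dual murine macrophage reporter cells were seeded at 50 000 per well in 384-well plates and pre-incubated 1 hour at 37 °C with compound pin-transferred to 10 μM final. After 1 hour, a PRR agonist was added and cells incubated overnight. Supernatant NF-κB (SEAP, QUANTI-Blue, 620 nm absorbance) and IRF (Lucia luciferase, QUANTI-Luc, luminescence) signals were divided by the mean agonist-only control on the same plate to give fold change. Two replicate plates were averaged, with errors by propagation.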
# [2] = system: RAW-Dual (murine macrophage reporter line); assay: IRF reporter (Lucia luciferase) activity fold change vs agonist alone; higher = enhanced IRF activity
# Procedure, shortened: as §1
# [3] = system: RAW-Dual (murine macrophage reporter line); assay: viability score (confluency relative to resting cells, overnight) (fraction); higher = more viable, active = viable (0.7 or more)
# Procedure, shortened: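 Two confluency masks, generated with IncuCyte software over all imaged wells, were applied to IncuCyte images of RAW-Dual macrophages. The cells, in 384-well plates, had been exposed overnight to 10 μM final compound. The viability score is confluency as a fraction of resting cells, and a compound met the cutoff only with both masks above 70% of resting cells.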
# [4] = agonist: CpG ODN 1826 0.5 ug/mL
SMILES,"NF-kB reporter [1, 4]",NF-kB reporter ([1]; agonist: LPS 0.1 ug/mL),NF-kB reporter ([1]; agonist: MPLA […]),IRF reporter ([2]; agonist: 3'3'-cGAMP 10 ug/mL),IRF reporter ([2]; agonist: LPS 0.1 ug/mL),IRF reporter ([2]; agonist: MPLA […]),viability score [3]
O=C(Cn1cc(S(=O)(=O)c2ccc(F)cc2)c2ccccc21)N1CCCCCC1,0.825 ± 0.12,0.902 ± 0.073,1.02 ± 0.055,0.847 ± 0.071,1.2 ± 0.19,1.3 ± 0.48,0.972 (active)
C[C@H]1[C@@H](OC(=O)CCC(=O)O)O[C@@H]2O[C@]3(C)CC[C@H]4[C@H](C)CC[C@@H]1[C@@]24OO3,1.02 ± 0.071,1.12 ± 0.11,0.95 ± 0.043,0.934 ± 0.11,1.11 ± 0.14,1.06 ± 0.25,1 (active)
CN(C)c1cncc(OC2CCN(S(C)(=O)=O)C2)n1 (centres undefined),1.02 ± 0.12,1.12 ± 0.1,0.911 ± 0.04,0.836 ± 0.045,0.951 ± 0.064,0.923 ± 0.07,1.01 (active)
Cc1cn2nc(C(=O)Nc3ccccc3N3CCN(C)CC3)cc2c(=O)[nH]1,0.685 ± 0.035,1.08 ± 0.11,0.864 ± 0.047,1.02 ± 0.052,1.26 ± 0.076,1.09 ± 0.098,0.941 (active)
Cn1c(=O)c2c(ncn2CC2OCCO2)n(C)c1=O,0.89 ± 0.12,0.921 ± 0.067,0.99 ± 0.057,0.919 ± 0.084,0.904 ± 0.11,0.845 ± 0.17,1 (active)
COc1cccc(N2CCN(C3CCN(CC4CCOCC4)CC3)CC2)c1,0.75 ± 0.078,1.03 ± 0.11,1.22 ± 0.17,0.901 ± 0.043,1.26 ± 0.23,1.42 ± 0.49,0.966 (active)
CCOC(=O)C1=C(C)NC(C)=C(C(=O)OCC)C1c1ccc(OC)cc1OC,1.01 ± 0.21,1.27 ± 0.12,1.16 ± 0.18,1.01 ± 0.033,1 ± 0.24,1.25 ± 0.24,1 (active)
Cc1ccc(NC(=O)Nc2c(C)nc(N3CCN(C)CC3)nc2C)cc1F,0.993 ± 0.049,1.03 ± 0.11,0.818 ± 0.037,0.925 ± 0.046,1.21 ± 0.083,1.17 ± 0.15,0.97 (active)
COCCNC(=O)C=Cc1ccccc1,1.12 ± 0.12,0.936 ± 0.085,1.05 ± 0.072,1.02 ± 0.15,0.98 ± 0.055,1.03 ± 0.074,0.991 (active)
Brc1ccc(C(Cc2ccccc2)Nc2ccccn2)cc1 (centres undefined),0.255 ± 0.014,1.07 ± 0.071,0.929 ± 0.084,1.27 ± 0.042,1.75 ± 0.12,1.28 ± 0.12,0.959 (active)
Cc1cn([C@H]2C=C[C@@H](CO)O2)c(=O)[nH]c1=O [Prestw-1279],1.13 ± 0.11,1.05 ± 0.13,0.957 ± 0.077,0.969 ± 0.074,0.94 ± 0.092,0.877 ± 0.13,0.998 (active)
COC(c1ccccc1)(c1ccccc1)[C@H](Oc1nc(C)cc(C)n1)C(=O)O,1.32 ± 0.18,1.08 ± 0.11,0.901 ± 0.055,1.05 ± 0.043,1.3 ± 0.14,1.15 ± 0.11,1 (active)
Cc1nnc(C(=O)NC(C)(C)c2nc(C(=O)NCc3ccc(F)cc3)c(O)c(=O)n2C)o1,1.08 ± 0.19,1.09 ± 0.13,0.935 ± 0.056,0.878 ± 0.029,1.27 ± 0.15,0.988 ± 0.076,0.992 (active)
Cc1cc(C)n(C2CC(=O)N(c3ccccc3)C2=O)n1 (centres undefined),1.04 ± 0.08,0.926 ± 0.1,1.21 ± 0.2,1.05 ± 0.04,1.31 ± 0.25,1.42 ± 0.21,1.02 (active)
O=C(Nc1ccc([N+](=O)[O-])cc1)c1cc(Cl)ccc1O,1.14 ± 0.18,1.02 ± 0.088,0.841 ± 0.081,0.905 ± 0.033,1.17 ± 0.11,1.28 ± 0.17,0.991 (active)
COC(=O)C(NC(=O)C(C)(C)C)C12CC3CC(CC(C3)C1)C2 (centres undefined),0.96 ± 0.075,0.892 ± 0.067,0.934 ± 0.094,1.06 ± 0.058,1.38 ± 0.23,1.49 ± 0.3,1.02 (active)
Clc1cccc(Nc2nc(-c3ccccn3)cs2)c1,0.881 ± 0.15,0.379 ± 0.2,0.597 ± 0.18,0.537 ± 0.092,0.658 ± 0.2,0.658 ± 0.23,0.246 (inactive)
O=C1CC(c2ccc(O)cc2)Oc2cc(O)cc(O)c21 (centres undefined),1.31 ± 0.34,1.27 ± 0.17,1.21 ± 0.077,0.746 ± 0.031,1.09 ± 0.14,1.13 ± 0.11,1 (active)
CCOc1ccccc1NC(=O)NCCc1csc(-n2nc(C)cc2C)n1,0.996 ± 0.069,1.14 ± 0.096,0.797 ± 0.12,1.12 ± 0.085,0.983 ± 0.061,0.938 ± 0.41,1.01 (active)
COc1cc(OC)c(NC(=O)C2CCCN(c3ccc(-c4ccc(C)c(C)c4)nn3)C2)cc1Cl (centres undefined),1.04 ± 0.09,1.04 ± 0.081,0.93 ± 0.04,0.964 ± 0.052,1.09 ± 0.066,1 ± 0.15,1.01 (active)
O=C(NCCCn1ccc2cccnc21)c1nc2ccccc2s1,0.766 ± 0.19,1.04 ± 0.092,1.09 ± 0.07,0.813 ± 0.071,0.942 ± 0.22,1.02 ± 0.15,1 (active)
CCC(CNC(=O)Cc1c(F)cccc1Cl)(OC)c1ccccc1 (centres undefined),0.854 ± 0.06,0.911 ± 0.091,1.06 ± 0.062,0.955 ± 0.074,1.09 ± 0.2,1.17 ± 0.37,0.825 (active)
NC(=O)c1cc2ccccc2oc1=NCc1ccccc1,0.907 ± 0.09,1.06 ± 0.067,0.91 ± 0.1,0.946 ± 0.023,1.16 ± 0.16,1.07 ± 0.22,1.01 (active)
O=c1ccn([C@@H]2O[C@H](CO)[C@@H](O)[C@H]2O)c(=O)[nH]1,1.05 ± 0.087,0.912 ± 0.045,1.05 ± 0.059,1.09 ± 0.066,0.985 ± 0.032,0.919 ± 0.1,0.998 (active)
Cc1cc(O)nc(NN)n1,1.06 ± 0.087,1.01 ± 0.062,1.02 ± 0.033,0.983 ± 0.054,0.971 ± 0.13,0.861 ± 0.13,0.999 (active)
O=C1CNC(=O)N1CC(O)Cn1c2ccc(Br)cc2c2cc(Br)ccc21 (centres undefined),0.998 ± 0.091,0.791 ± 0.068,0.908 ± 0.025,0.989 ± 0.22,0.928 ± 0.044,0.698 ± 0.079,0.926 (active)
O=C1OC(c2ccc3ccccc3c2)=NC1=Cc1ccc(Cl)c([N+](=O)[O-])c1,0.973 ± 0.079,1.07 ± 0.067,0.881 ± 0.053,0.976 ± 0.03,1.53 ± 0.14,1.16 ± 0.2,1.01 (active)
